Screening results from PubChem.
A selection: hits, their analogues and other compounds. The true share with any hit is near 2.4%.
POLK inh = inhibitors of human DNA polymerase kappa; Q9UBT6; hit rate 0.53% among 400,000; Potency, µM (top dose mostly 107 µM), inactives show at the top dose activity, negative = inhibition, hits mostly inhibitors; purified Pol kappa, fluorescent DNA synthesis assay, 10 min; note: % is set by controls: 0 for no effect and ±100 for the full control effect
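Here, compound and 10 nM enzyme are combined for 15 min at room temperature; adding 50 nM substrate (final) starts DNA synthesis, tracked by fluorescence at 0 and 10 min against buffer-only wells.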
POLI inh = blocks human DNA polymerase iota activity; Q9UNA4; Pol iota fluorescent replication assay, 10 min; Potency, µM (highest dose often 115 µM), without a hit: top-dose activity, negative = inhibition, hits mostly inhibitors; hit rate 1% among 390,000; AID 588590
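Fluorescent replication assay read twice, at 0 min and 10 min after adding 50 nM (final) substrate. Enzyme (10 nM) and compounds were first incubated 15 min at room temperature; enzyme-free buffer wells were negative controls.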
WRN inhibitor = blocks human WRN helicase; Q14191; WRN helicase unwinding, fluorescent forked duplex, kinetic; Potency, µM (doses to about 114 µM), inactives show at the top dose activity change, negative = inhibition, actives largely listed as inhibitors; hit rate 0.46% among 360,000; AID 651768; note: % is set by controls: 0 for no effect and ±100 for the full control effect; nearly all actives have a fitted effect of over 55% in size
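Fluorescence dequenching readout, ex 525 nm/em 598 nm, kinetic mode: forked duplex DNA (100 nM final) with adjacent fluorophore and quencher unwound by WRN (20 nM final) with 2 mM ATP. Compound preincubation 15 min, room temperature.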
Pol beta inh = blocks human DNA polymerase beta activity; Pol beta primer extension/strand displacement, fluorescence kinetic; Potency, µM (doses to about 114 µM), for inactives: at the top dose activity change, negative = inhibition, hits mostly inhibitors; hit rate 1.3% among 340,000; AID 485314; note: % is set by controls: 0 for no effect and ±100 for the full control effect
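Kinetic readout of DNA synthesis with strand displacement by Pol beta. Compound and 10 nM enzyme sit 15 min at room temperature; 50 nM substrate starts the reaction, read immediately and at 10 min.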
Pol eta inh = blocks human DNA polymerase eta activity; hit rate 1.2% among 390,000; Potency, µM (highest dose often 114 µM), inactives show at the highest dose activity change, negative = inhibition, actives largely listed as inhibitors; recombinant Pol eta, fluorescent DNA replication assay; note: % is set by controls: 0 for no effect and ±100 for the full control effect
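Fluorescent replication assay: 50 nM final substrate added after a 15 min room-temperature compound preincubation with 10 nM enzyme. Signal taken at 0 min and again at 10 min.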
FEN1 inh = blocks human flap endonuclease 1; AID 588795; hit rate 0.35% among 390,000; Potency, µM (titrated, usually from 114 µM), for inactives: at the highest dose activity change, negative = inhibition, usual class: inhibitors; P39748; Recombinant FEN1 flap cleavage, fluorescence, 15 min; note: % is set by controls: 0 for no effect and ±100 for the full control effect; nearly all actives have a fitted effect of over 65% in size
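With each library titrated from low to high concentration, compounds met 10 nM FEN1 for 15 min at room temperature before 50 nM substrate was added; readings at 0 and 15 min fed four-parameter Hill curve fits.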
* marks the source's active call; other numbers are inactive results; ? = inconclusive; / = no result shown; [ ] = another dose, or the depositor's remark. Calls come from the whole dose curve; as a rule, active = well fitted curve in the direction sought with a large enough effect; inconclusive = small, poorly fitted or top-dose-only effect, or another doubt; inactive = no such curve, though single readings can be large; an effect the other way counts as inactive or inconclusive. Potency is the fitted concentration of half-maximal effect.

SMILES	POLK inh	POLI inh	WRN inhibitor	Pol beta inh	Pol eta inh	FEN1 inh
O=c1cc(C2CCNCC2)[nH][nH]1	0%	0.89µM*	5%	3%	14%	-13%
c1cc[n+]2c(c1)-c1cccc[n+]1CC2	-3%[60.1 µM]	/	/	/	/	/
Cc1ccc2c(c1)[C@@H]1CN(C)CC[C@H]1N2	-1%[19.4 µM]	/	/	/	/	/
COc1ccc(CC2C(=O)N(C)C(=O)N(C)C2=O)c(OC)c1	-13%	?	?	-14%	0%	-7%
NC(=O)CNC(=O)[C@H](Cc1ccccc1)NC(=O)[C@H](CCCN=C(N)N)NC(=O)[C@@H](N)Cc1ccc(O)cc1	6%[19.4 µM]	/	/	/	/	/
C[C@@]12CC3CC(N)(C1)C[C@@](C)(C3)C2	-7%[12 µM]	/	/	/	/	/
CN(C)[C@@H]1C(=O)C(C(N)=O)=C(O)[C@@]2(O)C(=O)C3=C(O)c4c(O)cccc4[C@@](C)(O)C3C[C@@H]12 (stereo not given in full)	79µM*	?	-8%	/	-5%	?
[Cl][In]([Cl])[Cl]	3%[60.1 µM]	18µM*	/	/	/	?
O=C1N=NC2=C1c1c3ccccc3c(O)n1CC2	-10%	?	-6%[57.1 µM]	3%	-10%	-21%
O=C(O)Cc1cccnc1C(=O)O	-3%[19.4 µM]	/	/	/	/	/
O=C(O)c1ccccc1-c1c2cc(Br)c(=O)cc-2oc2[c]([Hg])c(O)c(Br)cc12	16µM*	/	/	/	/	/
NC(Cc1ccc(Oc2cc(I)c(O)c(I)c2)c(I)c1)C(=O)O (stereo not given)	7.1µM*	/	/	/	/	/
C[C@H](N)C(=O)NCC(=O)N[C@H]1CSSC[C@@H](C(=O)O)NC(=O)[C@H](CO)NC(=O)[C@H]([C@@H](C)O)NC(=O)[C@H](Cc2ccccc2)NC(=O)[C@H]([C@@H](C)O)NC(=O)[C@H](CCCCN)NC(=O)[C@@H](Cc2c[nH]c3ccccc23)NC(=O)[C@H](Cc2ccccc2)NC(=O)[C@H](Cc2ccccc2)NC(=O)[C@H](CC(N)=O)NC(=O)[C@H](CCCCN)NC1=O	14%[60.1 µM]	/	/	/	/	/
CC(C)OC(=O)C(O)(c1ccc(Cl)cc1)c1ccc(Cl)cc1	-3%[60.1 µM]	/	/	/	/	/
CCC1(C)OC(c2ccccc2)=C/C(=C/C=C2C(=O)NC(=O)NC2=O)O1 (stereo not given)	-26%	28µM*	?	?	-18%	-11%
COc1ccccc1C=C1C(=O)NC(=S)NC1=O	-14%	48%	?	/	13%	-1%
COc1ccc(OC)c(N2C(=O)/C(=C/c3ccco3)C(=O)NC2=S)c1	3.5µM*	?	3.2µM*	?	0.71µM*	8.9µM*
CCOC(=O)CCCc1cc[c]([Sb](=[O])([OH])[OH])cc1	0.71µM*	1µM*	/	/	/	3.5µM*
Cc1ccc(F)cc1NC(=O)c1ccc(Cn2nc(N3CCN(c4ccccc4)CC3)ccc2=O)o1	-11%	?	/	?	79µM*	-1%
NC(=O)C1CCN(/C=C2\C(=O)NC(=O)N(Cc3ccco3)C2=O)CC1	79µM*	20µM*	?	?	18µM*	?
COc1ccc(CCNCc2ccc3c(c2)n(C)c(=O)n3C)cc1	0%	7%	/	1%	1%	-3%
Cc1ccc(-c2nc(N(C)C3CCN(C)CC3)c3ccccc3n2)cc1	-8%	?	-12%	28µM*	1%	?
